Screening results: PubChem, National Center for Advancing Translational Sciences (NCATS)
Shown are actives, neighbours in structure and some others; about 8.1% of the full set was active somewhere.
KB-3-1 tox: KB-3-1 parental cell cytotoxicity; KB-3-1 viability, CellTiter-Glo ATP luminescence, 72 h; Potency, µM (highest dose often 46.1 µM), most hits filed as cytotoxic; AID 1347075; actives 1.4% (n = 400,000); note: % is set by controls: 0 for no effect and ±100 for the full control effect; nearly all actives have a fitted effect of over 60% in size
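72 h, 37 °C compound treatment of KB-3-1 parental cells; CellTiter-Glo added, 10 min, luminescence read. Data corrected against DMSO-only plates and normalized before curve fitting.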
ELG1 DNA repair: blocks ELG1-dependent DNA repair in HEK293T cells. HEK293T ELG1-luciferase reporter, luminescence, 16 h; DNA damage induced by 5-fluorouridine. actives 2.3% (n = 330,000). Potency, µM (top dose mostly 46.1 µM), for inactives: at the highest dose activity change, negative = inhibition, most hits filed as inhibitors. AID 504467; note: % is set by controls: 0 for no effect and ±100 for the full control effect; nearly all actives have a fitted effect of over 55% in size
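Quantitative HTS, concentration-response format. 2,000 cells/well co-treated with 5-fluorouridine and compound, 16 hr in 5% CO2 at 37 °C; ONE-Glo luminescence read after 30 min.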
SW480 rereplic: inducers of DNA re-replication in SW480 colon cancer cells | Potency, µM (series often up to 46.1 µM), without a hit: top-dose re-replication activation, most hits filed as activators | actives 1.8% (n = 340,000) | SW480 DNA re-replication, Hoechst DNA content imaging, 48 h; note: % of control where 0% means no effect; nearly all actives have a fitted effect of over 55% in size
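Treated cells incubate 48 hr (37 C, 5% CO2), are stained 40 min with Hoechst, and nuclear fluorescence is enumerated; a rise in nuclei with high DNA signal marks re-replication.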
MCF10A rereplic: inducers of DNA re-replication in MCF 10A breast cells; MCF 10A DNA re-replication, Hoechst nuclear intensity, 48 h; Potency, µM (titrated, usually from 46.1 µM), for inactives: at the top dose activity, positive = re-replication, hits mostly activators; actives 2.9% (n = 350,000); note: % of control where 0% means no effect; nearly all actives have a fitted effect of over 50% in size
KB-V1 cytotox: kills drug-selected multidrug resistant KB-V1 cells. KB-V1 MDR cells viability, CellTiter-Glo, 72 h. Potency, µM (series often up to 46.1 µM), actives largely listed as cytotoxic. actives 3.4% (n = 400,000); note: % is set by controls: 0 for no effect and ±100 for the full control effect; nearly all actives have a fitted effect of over 60% in size
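Readout: CellTiter-Glo luminescence, 10 min after addition. Cells: KB-V1 MDR subline, 72 h at 37 degrees C with compound. Analysis: corrected, normalized data fitted to concentration-effect curves.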
Starred values were filed as active, the others as inactive; i = inactive; u = inconclusive; x = not tested or not shown. Calls come from the whole dose curve; as a rule, active = well fitted curve in the direction sought with a large enough effect; inconclusive = small, poorly fitted or top-dose-only effect, or another doubt; inactive = no such curve, though single readings can be large; an effect the other way counts as inactive or inconclusive. Potency is the fitted concentration of half-maximal effect.

SMILES	KB-3-1 tox	ELG1 DNA repair	SW480 rereplic	MCF10A rereplic	KB-V1 cytotox
COc1ccc(/C(C)=N/Nc2ncc(Cl)cc2Cl)c(O)c1	i	16%	u	16µM*	u
O=C(NNC(=O)c1ccccc1O)c1ccc(Br)cc1	i	u	2.9µM*	-8%	i
Cn1c(Cl)cnc1C1CC(=O)c2cc(Cl)ccc2O1 (stereo unspecified)	u	0%	10µM*	u	u
CC(C)(C)c1ccccc1NC(=O)CN1C(=O)NC(Cc2ccccc2)C1=O (stereo unspecified)	i	12%	-2%	0%	i
CCOC(=O)CCSc1nc(-c2ccc3c(c2)OCO3)cc(C(F)(F)F)c1C#N	i	6%	-5%	5%	i
O=C(Nc1ccccc1)Nc1cc(Cl)cc(Cl)c1	u	0%	16%	u	u
O=C1C(NS(=O)(=O)c2ccccc2)=C(N2CCN(c3ccc(F)cc3)CC2)C(=O)c2ccccc21	u	23µM*	-1%	7%	u
COc1ccc(OC)c(CCNC(=O)Cn2ccc3cc(S(=O)(=O)N4CCCC4)ccc32)c1	i	u	-6%	-7%	i
O=C(O)C1=C[C@@H](c2coc3ccccc3c2=O)C[C@@H](OCc2ccc(CO)cc2)O1	i	16%	-8%	u	i
CN(Cc1ccccc1)CC(O)COc1ccc(CNCCc2ccncc2)cc1 (stereo unspecified)	i	-2%	18µM*	u	u
CC(=O)c1cc2c(cc1NC(=O)Cn1nc(-c3ccc(C)cc3)ccc1=O)OCO2	23µM*	4%	5%	u	9.2µM*
CCCn1nc([N+](=O)[O-])c(C(C#N)c2nc3ccccc3s2)c(Cl)c1=O (stereo unspecified)	u	18µM*	1.3µM*	u	5.8µM*
COc1ccccc1N1CCN(Cc2cc(=O)oc3cc(C)ccc23)CC1	i	x	x	x	i
O=C(COC(=O)CCc1ccccc1)Nc1ccccc1OC(F)F	i	13%	0%	1%	i
CCOc1ccc(Nc2cc(=O)oc3ccccc23)cc1	i	u	-3%	-3%	13µM*
COC(=O)c1cc2c(ccn2-c2ccc(F)cc2)n1CC(=O)N1CCN(C(=O)c2ccco2)CC1	i	16µM*	-8%	-4%	u
C=CC[C@H]1Cc2c(cccc2[N+](=O)[O-])[C@H](CC=C)N1	i	u	u	2%	i
CC(C)(C)NC(=O)NC(=O)CN1CCN(Cc2ccccc2)CC1	i	-5%	-42%	2%	i
COc1cc2nc(SCc3ccc(Cl)cc3)n3nc(CCn4nc(C)cc4C)nc3c2cc1OC	i	x	x	x	u
COc1ccc(Nc2nc(C)nc3c2nnn3Cc2ccccc2)cc1OC	i	9.2µM*	-1%	13%	u
Cc1ccc(-n2cnc3cc(NCc4cccs4)ccc32)cc1	i	u	7%	13%	u
O=C(CN1CCc2ccccc2C1)Nc1cc(S(=O)(=O)N2CCOCC2)ccc1N1CCCC1	i	-3%	2%	10%	4.1µM*
Cc1ccc2[nH]c(=O)c(CN(CCc3ccccc3)C(c3nnnn3Cc3ccco3)C(C)C)cc2c1 (stereo unspecified)	u	18µM*	u	u	u
CCn1c(=NC(=O)C2COc3ccccc3O2)sc2c(OC)ccc(OC)c21 (stereo unspecified)	i	0%	-24%	16%	9.2µM*
Cc1ccn(-c2ccc(NC(=O)c3cccs3)cc2)n1	21µM*	u	-3%	u	12µM*
SMILES	KB-3-1 tox	ELG1 DNA repair	SW480 rereplic	MCF10A rereplic	KB-V1 cytotox
Cc1ccc2cc(CN(C(=O)c3cccs3)c3ccccc3)c(=O)[nH]c2c1	i	u	u	u	i
COc1ccc(COc2cc(-c3cccc(OC)c3)nc3ccc(NC(=O)c4ccc(OC)cc4)cc23)cc1	4.1µM*	4.1µM*	4.1µM*	2.3µM*	i
CCc1ncc(C)nc1CC	i	14%	-35%	-3%	i
CCOc1ccc(CCNC(=O)CSc2cc(=O)n(CC)c3ccccc23)cc1OCC	i	0%	4%	6%	u
Cc1ccc(Cl)cc1NS(=O)(=O)c1c(C)[nH]c(=O)[nH]c1=O	i	4%	-1%	1%	i
Cc1cccc(N(Cc2cc3cc(C)ccc3[nH]c2=O)C(=O)c2cccs2)c1	i	u	-1%	10µM*	i
CC[n+]1c(/C=C/C=C/N(C(C)=O)c2ccccc2)sc2cc(OC)ccc21	3.3µM*	-10%	u	-102%	13µM*
CC(=O)c1ccc(N2CCN(S(=O)(=O)c3csc(C(N)=O)c3)CC2)cc1	i	3%	0%	1%	u
Nc1c(C(=O)NCc2ccco2)c2nc3ccccc3nc2n1CCc1ccc(F)cc1	i	u	5.8µM*	u	16µM*
CCCC(=O)NC(c1ccc(Cl)cc1Cl)c1ccc2cccnc2c1O (stereo unspecified)	u	u	0.65µM*	u	i
CCCN1CCCc2cc(CN(CCCN3CCOCC3)C(=O)Nc3ccc(Cl)c(Cl)c3)ccc21	i	x	x	x	u
CCCCCn1c(=O)c(-c2nc3ccccc3[nH]2)c(O)c2ccccc21	u	7.3µM*	18µM*	u	u
COc1ccc(COc2cc(-c3cccc(OC)c3)nc3ccc(NC(=O)c4cccnc4)cc23)cc1	u	2.9µM*	u	u	u
O=[N+]([O-])c1cc(S(=O)(=O)Nc2ccccc2)ccc1Nc1ccccc1	u	x	-5%	u	u
CCOc1ccc(Br)cc1C(=O)N/N=C/c1cccc(C)n1	i	u	-1%	18µM*	i
CCOC(=O)C1=C(NC(=S)NC(=O)c2ccccc2)c2ccccc2CC1(C)CC (stereo unspecified)	16µM*	-19%	10%	13µM*	u
CCC(=O)N1c2ccc(S(=O)(=O)CCC(=O)NCc3ccccc3OC)cc2CC1C (stereo unspecified)	i	x	x	x	i
CCN(CC(=O)Nc1cc(OC)ccc1OC)Cc1nc2ccccc2c(=O)[nH]1	i	u	1%	1%	u
Cn1c(CN2CCCCC2)nc2cc(NC(=O)c3ccc(F)cc3)ccc21	u	u	u	9%	21µM*
Cc1nc(SCC(=O)Nc2ccccc2Cl)c2c(C)c(C)sc2n1	u	u	2%	23µM*	i
CCN1C(=O)[C@H]2[C@@H](c3ccc(-c4ccc(Cl)c(Cl)c4)cc3)N3CCCC[C@@]3(C(=O)OC)[C@H]2C1=O	u	25%	-6%	22%	u
